Holding throughout (test): DAPPL (digital affinity profiling via proximity ligation, sequencing); 10 mM Tris-HCl pH 7.5, 50 mM NaCl, 1 mM DTT, 4% glycerol, room temperature, 30 min; GST-TFs on glutathione beads, 16-mer random dsDNA library, 0.1% formaldehyde crosslink after washing; high values mean tight binding
Holding throughout (conditions): protein: recombinant; tags: N-terminal GST; dsDNA, one strand shown

In one test the target is T1, ERF (Homo sapiens, UniProt P50548 1-548).
T1 sequence: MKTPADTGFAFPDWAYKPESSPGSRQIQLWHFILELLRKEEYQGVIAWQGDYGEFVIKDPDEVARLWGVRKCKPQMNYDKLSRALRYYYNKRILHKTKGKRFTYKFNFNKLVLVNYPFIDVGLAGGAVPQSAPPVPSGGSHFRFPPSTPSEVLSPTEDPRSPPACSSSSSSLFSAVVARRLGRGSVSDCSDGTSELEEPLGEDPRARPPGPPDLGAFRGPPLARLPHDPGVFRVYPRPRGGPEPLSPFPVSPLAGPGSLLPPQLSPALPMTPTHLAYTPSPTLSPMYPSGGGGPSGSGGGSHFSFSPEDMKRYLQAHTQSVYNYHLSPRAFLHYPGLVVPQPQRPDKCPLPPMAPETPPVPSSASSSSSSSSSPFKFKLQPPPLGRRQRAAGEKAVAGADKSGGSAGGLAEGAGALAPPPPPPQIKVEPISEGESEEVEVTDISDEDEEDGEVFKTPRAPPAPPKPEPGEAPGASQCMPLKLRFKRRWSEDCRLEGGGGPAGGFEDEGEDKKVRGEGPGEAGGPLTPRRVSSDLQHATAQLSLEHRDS
Summed up:
(§1)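 A tag-only sample was pooled with DNA-barcoded human transcription factors that had been expressed in yeast as GST fusions and captured on glutathione beads. The pools were incubated for 30 min at room temperature with 200 nmole of a random double-stranded 16-mer DNA library in Tris/NaCl/DTT/glycerol buffer, then washed, crosslinked with 0.1% formaldehyde, proximity-ligated (BsaI/T4 ligase, 1 h, 37 °C), PCR-amplified and sequenced on an Illumina NextSeq500. Binding signal is each hexamer's read frequency for a factor divided by its frequency for the tag-only sample.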

Another test has as its target T2, ETV3L (Homo sapiens, UniProt Q6ZN32 1-361).
T2 sequence: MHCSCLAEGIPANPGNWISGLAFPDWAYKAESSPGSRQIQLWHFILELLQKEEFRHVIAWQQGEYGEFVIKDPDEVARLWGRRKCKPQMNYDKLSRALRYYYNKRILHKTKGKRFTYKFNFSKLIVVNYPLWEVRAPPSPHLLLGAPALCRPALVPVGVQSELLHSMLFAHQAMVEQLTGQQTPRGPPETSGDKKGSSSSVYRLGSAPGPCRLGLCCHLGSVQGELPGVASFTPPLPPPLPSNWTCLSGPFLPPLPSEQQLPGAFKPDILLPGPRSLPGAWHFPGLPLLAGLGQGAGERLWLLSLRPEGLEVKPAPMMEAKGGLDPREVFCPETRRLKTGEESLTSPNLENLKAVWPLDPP
In outline:
as §1

Another test has as its target T3, ETV7 (Homo sapiens, UniProt Q9Y603 1-341).
T3 sequence: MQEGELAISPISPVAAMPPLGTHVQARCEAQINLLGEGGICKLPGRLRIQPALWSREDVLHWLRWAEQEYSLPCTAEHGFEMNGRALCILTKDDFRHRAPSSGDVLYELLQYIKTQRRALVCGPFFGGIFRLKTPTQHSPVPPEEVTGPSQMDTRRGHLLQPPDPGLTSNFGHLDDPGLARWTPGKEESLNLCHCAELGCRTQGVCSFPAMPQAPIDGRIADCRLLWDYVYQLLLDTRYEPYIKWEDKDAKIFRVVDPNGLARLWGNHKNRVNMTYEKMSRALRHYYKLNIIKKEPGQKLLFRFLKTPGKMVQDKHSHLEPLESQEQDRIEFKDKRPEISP
In outline:
as §1

For another test, the target named is T4, ELF5 (Homo sapiens, UniProt Q9UKW6-2 1-255).
T4 sequence: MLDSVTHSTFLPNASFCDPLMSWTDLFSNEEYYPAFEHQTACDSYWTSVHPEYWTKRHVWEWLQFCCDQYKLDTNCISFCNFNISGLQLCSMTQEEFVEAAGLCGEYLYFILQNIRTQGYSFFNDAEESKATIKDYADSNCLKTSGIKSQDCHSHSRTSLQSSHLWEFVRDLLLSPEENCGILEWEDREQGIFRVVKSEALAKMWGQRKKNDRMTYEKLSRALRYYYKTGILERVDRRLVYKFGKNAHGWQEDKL
Summed up: as §1

The next test has as its target T5, ETV3 (Homo sapiens, UniProt P41162-2 1-143).
T5 sequence: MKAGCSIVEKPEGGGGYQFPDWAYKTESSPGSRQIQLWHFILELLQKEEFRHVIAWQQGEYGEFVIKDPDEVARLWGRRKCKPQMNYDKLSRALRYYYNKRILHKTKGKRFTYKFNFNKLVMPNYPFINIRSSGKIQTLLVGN
In outline: as §1

A further test has as its target ETV6 (Homo sapiens, UniProt P41212 1-452). In outline: as §1
In the next test the target is T6, ETS2 (Homo sapiens, UniProt P15036 1-469).
T6 sequence: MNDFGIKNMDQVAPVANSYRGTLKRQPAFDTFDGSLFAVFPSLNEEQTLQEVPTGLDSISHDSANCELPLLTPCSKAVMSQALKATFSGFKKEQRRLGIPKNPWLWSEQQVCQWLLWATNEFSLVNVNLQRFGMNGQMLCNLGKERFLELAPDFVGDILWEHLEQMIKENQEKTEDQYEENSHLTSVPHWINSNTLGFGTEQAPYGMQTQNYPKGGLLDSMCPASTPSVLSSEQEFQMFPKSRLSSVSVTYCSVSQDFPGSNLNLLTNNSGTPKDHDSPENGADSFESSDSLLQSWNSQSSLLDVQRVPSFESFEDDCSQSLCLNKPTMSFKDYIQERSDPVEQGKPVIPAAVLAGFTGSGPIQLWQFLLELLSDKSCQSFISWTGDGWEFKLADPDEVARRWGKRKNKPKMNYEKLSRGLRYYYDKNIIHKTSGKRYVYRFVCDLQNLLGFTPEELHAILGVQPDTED
In outline:
as §1

Chain of ETV6 (P41212 whole entry): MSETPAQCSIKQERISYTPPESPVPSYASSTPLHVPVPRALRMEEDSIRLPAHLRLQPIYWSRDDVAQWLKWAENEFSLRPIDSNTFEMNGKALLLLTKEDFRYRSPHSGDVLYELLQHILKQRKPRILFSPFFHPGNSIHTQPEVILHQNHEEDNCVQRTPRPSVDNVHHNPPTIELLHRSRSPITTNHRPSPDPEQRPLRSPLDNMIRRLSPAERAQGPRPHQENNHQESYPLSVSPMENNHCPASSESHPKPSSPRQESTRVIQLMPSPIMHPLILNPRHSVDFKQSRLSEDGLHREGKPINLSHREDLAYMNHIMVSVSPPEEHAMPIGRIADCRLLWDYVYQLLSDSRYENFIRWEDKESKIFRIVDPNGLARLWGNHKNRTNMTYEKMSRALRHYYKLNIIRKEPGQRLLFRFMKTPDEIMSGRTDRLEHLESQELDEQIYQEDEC

Consider CGATGA, for which the binding signal with ERF is 1.14 fold enrichment (6-mer frequency, TF over GST control); in the test with ETV3L it was 1.12 fold enrichment (6-mer frequency, TF over GST control); with ETV7, 1.13 fold enrichment (6-mer frequency, TF over GST control); with ELF5, 1.01 fold enrichment (6-mer frequency, TF over GST control).

On to AAGCCC, for which the binding signal in the test with ERF is 1.11 fold enrichment (6-mer frequency, TF over GST control); with ETV3L, 1.07 fold enrichment (6-mer frequency, TF over GST control); with ETV7, 1.01 fold enrichment (6-mer frequency, TF over GST control); with ELF5, 1.02 fold enrichment (6-mer frequency, TF over GST control); with ETV3, 1.1 fold enrichment (6-mer frequency, TF over GST control); with ETV6, 1.03 fold enrichment (6-mer frequency, TF over GST control).

On to CATGGG, for which the binding signal with ERF was 1.01 fold enrichment (6-mer frequency, TF over GST control); with ETV3L, 1.14 fold enrichment (6-mer frequency, TF over GST control); in the test with ETV7 it was 1.03 fold enrichment (6-mer frequency, TF over GST control); with ELF5, 1.04 fold enrichment (6-mer frequency, TF over GST control); with ETV6, 1.01 fold enrichment (6-mer frequency, TF over GST control).

As for GTCCAC, the binding signal is 1.07 fold enrichment (6-mer frequency, TF over GST control) with ERF; 1.12 fold enrichment (6-mer frequency, TF over GST control) with ETV3L; 1.05 fold enrichment (6-mer frequency, TF over GST control) with ETS2; 1.01 fold enrichment (6-mer frequency, TF over GST control) with ETV7; 1.03 fold enrichment (6-mer frequency, TF over GST control) with ETV6.

Turning to AGCCCC, the binding signal in the test with ERF is 1.03 fold enrichment (6-mer frequency, TF over GST control); with ETV3L it was 1.07 fold enrichment (6-mer frequency, TF over GST control); in the test with ETS2, 1.09 fold enrichment (6-mer frequency, TF over GST control); with ELF5, 1.01 fold enrichment (6-mer frequency, TF over GST control); with ETV3 it was 1.11 fold enrichment (6-mer frequency, TF over GST control); with ETV6, 1.12 fold enrichment (6-mer frequency, TF over GST control).

For TCATGG, the binding signal with ERF was 1.07 fold enrichment (6-mer frequency, TF over GST control); in the test with ETV3L, 1.05 fold enrichment (6-mer frequency, TF over GST control); with ETS2, 1.1 fold enrichment (6-mer frequency, TF over GST control); with ETV7, 1.1 fold enrichment (6-mer frequency, TF over GST control); with ELF5, 1.07 fold enrichment (6-mer frequency, TF over GST control); in the test with ETV3 it was 1.11 fold enrichment (6-mer frequency, TF over GST control). In the test with ETV6, the binding signal was 1.11 fold enrichment (6-mer frequency, TF over GST control).

In the case of AACGCC, the binding signal with ERF was 1 fold enrichment (6-mer frequency, TF over GST control); in the test with ETV3L, 1.11 fold enrichment (6-mer frequency, TF over GST control); in the test with ETS2, 1.06 fold enrichment (6-mer frequency, TF over GST control); with ELF5, 1.01 fold enrichment (6-mer frequency, TF over GST control); in the test with ETV3, 1.06 fold enrichment (6-mer frequency, TF over GST control); with ETV6, 1.19 fold enrichment (6-mer frequency, TF over GST control).

For GAATCT, the binding signal is 1.17 fold enrichment (6-mer frequency, TF over GST control) with ERF; 1.05 fold enrichment (6-mer frequency, TF over GST control) in the test with ETV3L; 1.08 fold enrichment (6-mer frequency, TF over GST control) with ETS2; 1.03 fold enrichment (6-mer frequency, TF over GST control) with ETV7; 1.07 fold enrichment (6-mer frequency, TF over GST control) in the test with ELF5; 1.13 fold enrichment (6-mer frequency, TF over GST control) with ETV3. Moreover, in the test with ETV6, the binding signal was 1.06 fold enrichment (6-mer frequency, TF over GST control).

The record behind these values is article PMC7862700, “An all-to-all approach to the identification of sequence-specific readers for epigenetic DNA modifications on cytosine”.
